For 40 compounds, growth results are on record in PubChem BioAssay (NCI).

Compounds without any hit were thinned out: in the full panel of roughly 83,000, 20% have a hit.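 Values shown are percent growth following 48 h exposure of cells in 96-well plates to a single concentration of compound; below 10 was considered active.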 A number with no mark means an inactive call. Activity calls are given as the source filed them.

The assay relates to HL-60(TB) leukemia. Briefly: NCI-60 one-dose screen, 48 h (100 = growth as untreated, 0 = no growth, -100 = all killed). The following applies: 10 µM unless noted.
In the case of `FC(F)(F)c1cc(-c2nnc3n2N=C(Cl)CS3)cc(C(F)(F)F)c1`, the growth is 93.2%.
Take `COc1ccc(-c2cc(=O)c3c(OC)c4ccoc4c(/C=C/C=O)c3o2)cc1`: the growth is -3.36% (active).
The figure for `CC(C)(C)CC(C)(C)Nc1c(-c2c(O)c3ccccc3oc2=O)nc2c(Cl)cc(C(F)(F)F)cn12` is 90.9%.
The figure for `Cc1cc(C(O)CN(C)C)cc2c1ccc1cc(C(C)C)ccc12` (stereo not given) is -52.8% (active); for `CCOC(=O)c1cc2c(n1Cc1cc(OC)c(OC)c(OC)c1)-c1oncc1CCC2` it is -8.69% (active).
The figure for `Cc1nc2ccccc2c(/C=C/c2ccc(Br)cc2)c1C(=O)/C=C/c1ccccc1` is 2.74% (active); for `COc1cc2c(cc1O)CC[C@@H]1[C@@H]2CC[C@]2(C)[C@@H](OCCN(C)C)CC[C@@H]12` it is 87.6%; for `N=C1C=C(N)C(=O)c2ccccc21` it is -32.8% (active).
Turning to `Oc1ccc2cc(Br)ccc2c1-c1c(O)ccc2cc(Br)ccc12`, the growth was 81.2%.
`COC(=O)N/N=C/c1c[n+]([O-])c2ccccc2[n+]1[O-]`: the growth is 97.2%.
Take `COc1cc(/C=C/C(=O)N2CCN(C(=O)c3cc(OC)c(OC)c(OC)c3)CC2)ccc1OCCCOc1cc2c(cc1OC)C(=O)N1CCC[C@H]1C=N2`: the growth is -28% (active).
Under `COc1cccc(/C=C/C(=O)Nc2cc(OC)c3c(c2)OCO3)c1` stands 78%.
Under `Cc1cc(N)c(S(=O)(=O)O)c(N)c1` stands 98.9%; under `CCCCOC(=O)Oc1ccc(C(=O)Oc2ccc(OCC)cc2)cc1`, 109%.
Take `CC(=O)/C(=C/c1ccc(Br)cc1)C(=O)c1ccccc1`: the growth was 57%.
The figure for `O=C(NCCNc1nccc(-c2c(-c3cccc(O)c3)nc3sccn23)n1)c1cc(N2CCOCC2)cc(C(F)(F)F)c1` is 102%; for `Cc1cc(=O)oc2c1ccc1oc(C(=O)c3ccccc3)c(C)c12` it is 75.2%; for `CN(C)CCOc1nc2c3cc([N+](=O)[O-])ccc3nn2c2ccccc12` it is 11.7%.
On to `CC(=O)c1cc2c(cc1F)C(C)(C)CCC2(C)C`, for which the growth was 86.3%.
For the compound `COc1ccc(C2CC(=O)c3c(O)c(OC)c(OC)c(OC)c3O2)c(O)c1` (stereo not given), the growth is 2.26% (active).
The figure for `O=C(CCN1CCCC1)Nc1ccc2c(NCCc3ccccc3)c3ccccc3nc2c1` is -58% (active); for `COc1ccccc1/C=N\Nc1ccc([N+](=O)[O-])cn1` it is 89.5%.
The figure for `O=C1c2cccc3c([N+](=O)[O-])ccc(c23)C(=O)N1CCCCl` is -25.4% [100 µM] (active); for `COc1ccc(-c2nc3c(c(-c4ccc(Cl)cc4)nn3-c3ccccc3)c(-c3ccccc3)c2C#N)cc1` it is 114%; for `CCNc1nc(O)c(/C=C2\C=Nc3ncccc32)s1` it is -22.4% (active).
Under `COc1ccc(OC)c(-c2ccc(-c3ccccc3N)c3[nH]c4ccccc4c23)c1` stands 93.4%; under `COc1ccc(Nc2cc(C)nc(N3CCN(c4ccnc5cc(Cl)ccc45)CC3)n2)cc1`, 2.43% (active); under `C[C@H]1[C@H](C)CC[C@]2(C(=O)O)CC[C@]3(C)C(=CC[C@@H]4[C@@]5(C)C/C(=C/c6ccco6)C(=O)C(C)(C)[C@@H]5CC[C@]43C)[C@H]12`, -3.02% [100 µM] (active).
For `CC1(C)COC(=S)N1`, the growth is 80.3%.
Under `CSC1=C(N)C(=O)c2[nH]cc(CO)c2C1=N` stands -28.1% (active); under `CCCCCCCCCCCCCCCCCC1=NCCN1CCOC1=C(Cl)C(=O)c2ccccc2C1=O`, 70.1%.
Take `CC1(C)CNC(=O)N1`: the growth was 101%.
Take `Ic1ccc(OCCCCn2ccnc2)cc1`: the growth was 3.58% (active).
The figure for `CCOC(=O)c1c(C)nc2c(c1N)/C(=C/c1cc(OC)c(OC)c(OC)c1)C(=O)N2c1ccc(OC)cc1` is 28.2%; for `N#Cc1ccc(O)c(C2=NCC(c3ccc(-c4ccccc4)cc3)O2)c1` (stereo not given) it is -17.3% (active).
The figure for `O=C1CCC23OC(c4ccccc4N12)C(O)C(O)C3O` (stereo not given) is 97%; for `Cc1ncc(-c2ccoc2)c(NC2CCCCCC2)n1` it is 96.1%; for `CN(C)c1ccc(/C=N\NC(=O)c2ccc3nc(-c4ccc(Cl)cc4)[nH]c3c2)cc1` it is 37.4%.
The figure for `COc1cc(-c2c(-c3ccccc3)c[nH]c2C(=O)NCCCO)c(OC)c2c1OCO2` is 91.4%.
Consider `O=C(Nc1ccccc1)c1cc(Cl)ccc1O`, for which the growth is 29.6%.
